About 8,600 (12%) of roughly 69,000 compounds showed an effect of 50% or more. The list comes from a sample in which strong results are over-represented; it also holds similar structures and randomly drawn compounds.
tested on: Plasmodium berghei; assay: Screen against P. berghei liver stage (PbLuc), transformed with Luciferase, at 10uM; assay type: functional, HepG2; details: tested at 10 uM

Row | SMILES | INHIBITION [%]
1 | Cc1noc(C)c1CN1C[C@@H]2C[C@H](C(=O)NCC3CC3)N(C)[C@@H]2C1 | 26
2 | CC(C)NC(=O)N1CCN(c2ccc(Cl)nn2)C(=O)C1 | 37.5
3 | CCc1noc(C(C)SCCS(C)(=O)=O)n1 (stereo unspecified) | 64.6
4 | N#Cc1ccc(S(=O)(=O)N2CSCC2C(=O)NCC(F)(F)F)cc1 (stereo unspecified) | -13.5
5 | Cc1[nH]ccc1C(=O)N1C[C@@H]2CC[C@H]1CN(S(=O)(=O)N(C)C)C2 | 21.5
6 | Cc1cccc(N2CC[C@H]3CO[C@H](CN(C)Cc4ccco4)[C@H]3C2)n1 | 46.4
7 | O=C1CCCC2=Nc3nonc3NC(c3ccc(Cl)cc3Cl)C12 (stereo unspecified) | 57.8
8 | CC(C)C1CN(C(=O)c2cn3cc(Cl)cnc3n2)CCCN1CC1CC1 (stereo unspecified) | 60.3
9 | Cc1cc(CN2CCN(C(=O)NC(C)Cn3cccn3)CC2)no1 (stereo unspecified) | -17.78
10 | CN(C)C(=O)CN1CCC(c2cncc(-c3cccc(Cl)c3)n2)CC1 | 0.301
11 | Cn1ccc(C(=O)NC2CCN(c3ncccn3)CC2)cc1=O | 18.4
12 | O=C(c1ccn(COc2ccc(F)cc2)n1)N1CCCC1 | -28
13 | Cc1ccc(C(O)CNC(=O)NCc2csc(C)n2)cc1 (stereo unspecified) | -34
14 | COCCC(C)NC(=O)N1CCSC(C)(C)C1 (stereo unspecified) | 48.3
15 | CCn1ncc(CN2CCCC(C(=O)c3ccc(Cl)cc3)C2)c1C (stereo unspecified) | 18.5
16 | Cc1ccc(-c2[nH]c3ccccc3c2C(=O)O)c(C)c1 | 31.7
17 | O=C(CCN1CCCN(c2nccs2)CC1)Nc1ccccc1 | 15.2
18 | CNC(=O)CN1CC[C@H]2CN(C(=O)c3ccoc3)C[C@H]2C1 | 15.4
19 | O=C(NC1CC1)N1CCc2ccc(=O)n(Cc3cccnc3)c2CC1 | 45.2
20 | CCOCC(O)CN1CCN(C(=O)Cc2cccc(C)c2)CC1 (stereo unspecified) | -52.95
21 | Cc1oc(-c2cccs2)nc1C(=O)N(C)C1(C#N)CCC1 | -11.6
22 | CCn1c(C)nc2cc(NC(=O)CC3CCCCO3)ccc21 (stereo unspecified) | 27.5375
23 | CCN(Cc1cccc(C(=O)Nc2cn(C)nn2)c1)[C@H]1COC[C@@H]1O | 35.7
24 | CCCN1CCN(Cc2cc(Cl)cc(Cl)c2)[C@H]2CS(=O)(=O)C[C@H]21 | 50.5

Row | SMILES | INHIBITION [%]
25 | CN(C)C(=O)COC1COC2(CCN(c3cccc(F)c3)CC2)C1 (stereo unspecified) | 42.7
26 | CC(=O)NC1CCCN(Cc2ccn(C)c(=O)c2)C1 (stereo unspecified) | -4.4825
27 | CC(C)C(c1cccnc1)N(C)C(=O)Cc1ccc(O)cc1 (stereo unspecified) | -30
28 | O=C(c1cnccn1)N1C[C@H]2CC[C@@H](C1)N(C(=O)CCc1ccsc1)C2 | -69.6
29 | Cc1nc(S(=O)(=O)N2CCCCc3ccccc32)cn1C | -49.3
30 | COc1ccc(CNC(=O)Nc2ccc(N3CCCC3)nc2)cc1O | 26.4
31 | CC(C)Cc1cc(CNC(=O)c2cccc3c2NCCC3)no1 | 44.3
32 | C1CC(c2noc(C3CC3)n2)N(Cc2nnc(C3CC3)o2)C1 (stereo unspecified) | 15.75
33 | O=C(N1CCCC1)N1CCOCC2(CCN(Cc3cccs3)C2)C1 (stereo unspecified) | 66.8
34 | Cc1ccoc1C(=O)N1CC[C@H]2[C@@H]1CCC(=O)N2c1cccnc1 | -7.38
35 | COCC(=O)N1CCCn2c(CN3CCOCC3)nnc2C1 | -2.46
36 | CN1CCCN(Cn2nc(-c3ccccc3F)ccc2=O)CC1 | 18.2
37 | Cc1ccoc1C(=O)NC1CCN(CC(=O)N(C)c2ccccc2)CC1 | 22.3
38 | N#Cc1cccnc1OC1CCN(S(=O)(=O)c2ccc(F)c(Cl)c2)CC1 | 64.3
39 | Cn1nc(C(=O)N2CCOCC2)c2c1CN(CC1CC1)C2 | 48.4
40 | Cc1noc(C)c1CN1C[C@H]2CN(Cc3cccc(F)c3)C[C@H]2C1 | 41.2
41 | Cc1nn(C)c2cnn(Cc3ccc(C(=O)NC4CC4)o3)c12 | 16.8
42 | Cc1csc(CCNCc2cnc3c(c2)c(C)nn3C)n1 | -14.8
43 | CNC(=O)c1cnc(/C=C/c2ccc(OC)c(O)c2)s1 | 40.1
44 | Cc1cccc(OCCC(=O)NC(C)c2nnc3n2CCC3)c1 (stereo unspecified) | 26.4
45 | Cc1ccc2c(n1)N(Cc1cccnc1)CCN(C(=O)C1CCC1)C2 | 32.4
46 | Cc1cn2c(n1)CCC(NC(=O)c1ccc(S(C)(=O)=O)o1)C2 (stereo unspecified) | 42.3
47 | c1cnc(N2CCCn3nnc(COCC4CC4)c3C2)nc1 | 18.7
48 | CN(CCNC(=O)c1ccnc(-n2ccnc2)c1)C1CC1 | -3.83

Row | SMILES | INHIBITION [%]
49 | Cc1cccc(OCCC(=O)N2CCCN(C(N)=O)CC2)c1C | 15.5
50 | Cn1nccc1C1CCN(Cc2ccn(-c3ccccc3)n2)CC1 | 74.2
51 | O=C(CN1CCOC(CNc2cccnn2)C1)NCc1cccs1 (stereo unspecified) | 36.55
52 | Cc1ccc(CN2Cc3ccnn3CC(C(=O)NCC3CC3)C2)o1 (stereo unspecified) | -31
53 | Cc1c(NC(=O)c2cnc[nH]2)cccc1C(=O)NC(C)(C)C | 34.5
54 | CCn1ccnc1CN1CCCN(C(=O)c2cc[nH]n2)CC1 | -18.45
55 | CCN(Cc1ncc(C(C)(C)C)o1)Cc1ccccc1C | 53.3
56 | Clc1ccccc1C1(c2ccnc(-c3ccncc3)n2)CCNCC1 | 55.1
57 | CC(C)c1noc(CCCC(=O)NC(C)c2nnc3n2CCC3)n1 (stereo unspecified) | 50.2
58 | O=C1COC2(CCN(CC3CC3)CC2)CN1c1ccsc1 | 78.8
59 | CN(CCc1ccccn1)Cc1nccn1Cc1ccccc1 | 81.2
60 | Fc1cccc(CN2CCC(c3noc(-c4cnccn4)n3)CC2)c1F | -11.4
61 | CCc1nc(CNc2ccc(C(=O)N3CCSCC3)cc2C)no1 | 15.5
62 | Cn1cccc1C(=O)NC1CCN(c2ccc(OC(F)(F)F)cc2)CC1 | 64.9
63 | COCCNc1ccc(CNC(=O)Nc2cn[nH]c2)cc1 | 6.14
64 | Cn1cnc(-c2nc(C(=O)NCC3CCCO3)c3ccccn23)c1 (stereo unspecified) | 4.08
65 | O=C(c1ncccn1)N1C[C@@H]2CN(Cc3cccnc3)CCO[C@@H]2C1 | -1.26
66 | COCCN1CCC(CN(CC2CCCO2)C(=O)COC)CC1 (stereo unspecified) | 26.8
67 | O=C(NCc1cccnc1)c1cn(CCc2ccccc2)nn1 | 12.9
68 | CCS(=O)(=O)CC(=O)NC(C)c1ccc(F)cc1F (stereo unspecified) | 47.5
69 | Cc1cccc(CN2C[C@@H]3COC[C@]3(CNC(=O)c3cccn3C)C2)n1 | -17.1
70 | Cc1cc(F)c(C(C(=O)O)N2CCN(Cc3ccccn3)CC2)cc1Cl (stereo unspecified) | 66.6
71 | Cc1cnc(CCN(C)C(=O)c2cccc(C)c2O)s1 | 58.8
72 | Cc1cccc(-n2cnnc2CCCN2CCOCC2)c1 | 34.4

Row | SMILES | INHIBITION [%]
73 | O=c1n(CCNCc2cccc3ccccc23)nc2ccccn12 | 28.8
74 | COc1ccc(S(=O)(=O)N[C@H]2CN(C(C)=O)C[C@@H]2C2CC2)cc1C | 9.63
75 | C=C/C=c1\c(=C/C)oc2c(NCc3ccccc3)ncnc12 | 60.3
76 | CC(C)N1CCC(CC(=O)N2CCC(C(O)c3nccn3C)CC2)CC1 (stereo unspecified) | 46.7
77 | COCCCN1CCN(CCOC)C(C)C1 (stereo unspecified) | -23.8
78 | COCCC(=O)N1CCCC1c1nc(O)cc(C(C)C)n1 (stereo unspecified) | 23.2
79 | CCn1cc(NC(=O)C2CCN(Cc3ccccc3)CC2)cn1 | 21.6
80 | COc1cc2c(cc1CNCc1cccnc1OC)OC(C)C2 (stereo unspecified) | 60.2
81 | CCCN1CCCn2c(nc(CNC(=O)N3CCCC3)cc2=O)C1 | 49.1
82 | Cc1nn(C)c2nc(-c3ccccn3)nc(NC[C@@H]3CCCO3)c12 | 10.4
83 | CSc1nsc(SCC(=O)c2cc3c(cc2Cl)NC(=O)C3)n1 | 18.4
84 | COc1ncccc1CN1CCC2(CC1)CC(OCC1CC1)CO2 (stereo unspecified) | 56.4
85 | COc1cccc(OCCCc2cc(C#N)ccn2)c1 | 55.6
86 | COc1ccc(OC)c(CNc2c(O)c(=O)c2=O)c1 | 47.4
87 | Cc1ccc(OCC2CCCN(c3cc(C(N)=O)ccn3)C2)cc1 (stereo unspecified) | 26.5
88 | N#Cc1ccc2c(c1)CN(C(=O)C1CC=CC1)C2c1cnco1 (stereo unspecified) | 34.9
89 | CC(=O)N[C@H]1CCO[C@@H](c2cccc(NC(=O)Cc3ccccc3)c2)C1 | 13.205
90 | Cc1nc(C)c(C(=O)N2CCc3nnc(C4CCCCN4C)n3CC2)s1 (stereo unspecified) | -12.4
91 | Cn1nc(CNC(=O)c2ccc3c(c2)OCO3)c2c1CCOC2 | 40.8
92 | O=C(c1cnoc1)N1CCC[C@]2(C[C@@H](Oc3ccccn3)CO2)C1 | -27.9
93 | Cc1cc(C(F)(F)F)cc(=O)n1Cc1nc(C(C)C)no1 | 23
94 | CCn1ccc(-c2cc(C(=O)O)n3nc(C)c(Cl)c3n2)n1 | 12.3
95 | NC(=O)C(NC(=O)COC1CCCCC1)c1ccccc1 (stereo unspecified) | 22.5
96 | O=C(N[C@@H]1CN(Cc2ccccc2)C[C@@H]2CCCO[C@@H]21)C1CC1 | 6.38

Row | SMILES | INHIBITION [%]
97 | Cc1cc(C(=O)N2CCOC(c3ccc(Cl)c(Cl)c3)C2)[nH]n1 (stereo unspecified) | 81
98 | CC(=O)N1CC(=O)N(c2cnn(C)c2)CC12CCN(Cc1ccsc1)C2 (stereo unspecified) | 23.5
99 | CNC(=O)c1ccc(C2CN(C(=O)c3cncs3)CCO2)nc1 (stereo unspecified) | 50
100 | CCc1cccc(C)c1NC(=O)c1ccccc1N(C)S(C)(=O)=O | 25.8
101 | COCC(=O)NCC1CCC(c2nnc(-c3cccnc3)o2)CC1 (stereo unspecified) | -8.58
102 | CCCN1CCc2nc(SCc3ccccc3)[nH]c(=O)c2C1 | 17.7
103 | Cn1cccc1C(=O)NC[C@H]1C[C@@H]2CN(C(=O)c3ccno3)C[C@H]2O1 | 42.3
104 | CCOc1cc(C)nc(N2CCN(C(=O)c3cscn3)CC2)n1 | 15.3
105 | COCC1c2nnn(C)c2CCN1C(=O)Cc1ccc2c(c1)OCO2 (stereo unspecified) | -10.5
106 | COc1ccc(-c2nc(CN(C)Cc3nncn3C)c(C)o2)c(C)c1C | -29.1
107 | COCCN1C[C@@H](c2ccccc2)[C@@]2(CCN(CC(=O)N(C)C)C2=O)C1 | -4.82
108 | OCc1ccc(Cl)c(NCc2cccnc2)c1 | 3.16
109 | COC(=O)c1sc(C(F)(F)F)cc1OC | 43.2
110 | CN1CCC(N(Cc2ccco2)S(=O)(=O)c2cc(Br)ccc2Br)CC1 | 69.8
111 | CCCS(=O)(=O)N1CCC(NC(=O)c2cc(CC)c(C)s2)CC1 | 2.91
112 | CN(Cc1nnc(C2CC2)n1C)C1CCN(Cc2nccn2C)C1 (stereo unspecified) | 21.6
113 | CN(CCCc1cnn(C)c1)C(=O)C1CCCN(C2CCCC2)C1 (stereo unspecified) | 37.6
114 | CSCC(CCO)Nc1nc(C(F)F)nc2ccccc12 (stereo unspecified) | -49
115 | CCSCc1csc(-c2ccc(S(C)(=O)=O)cc2)n1 | -35.8
116 | O=C(c1cncc(Br)c1)N1CCCc2c(F)cc(F)cc21 | 0.705

— ChEMBL document CHEMBL4513216, “Probing the Open Global Health Chemical Diversity Library for Multistage-Active Starting Points for Next-Generation Antimalarials” (ACS Infect Dis, 2020)
